Screening results (PubChem)
Most compounds without a hit are left out; they make up all but 21% or so of the library.
Pf growth 96h: Primary qHTS for delayed death inhibitors of the malarial parasite plastid, 96 hour incubation | P. falciparum luciferase reporter growth, 96 h | Potency, µM (titrated, usually from 28.7 µM), hits mostly inhibitors | hit rate 6.9% among 320,000
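P. falciparum expressing integrated firefly luciferase grown in erythrocytes (2% hematocrit, 0.05% parasitemia final) with compounds for 96 hours at 37 C, 5% CO2. Growth inhibition read as loss of luminescence after adding luciferase detection reagent.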
Pf growth 48h: Primary qHTS for delayed death inhibitors of the malarial parasite plastid, 48 hour incubation; P. falciparum luciferase growth in erythrocytes, 48 h; Potency, µM (top dose mostly 28.7 µM), actives largely listed as inhibitors; hit rate 5.9% among 310,000; AID 504832, 2011
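Growth was read as firefly luciferase luminescence after a 48 h, 37 C, 5% CO2 exposure of compounds to reporter-bearing P. falciparum cultures (0.1% parasitemia, 2% hematocrit final) in Albumax-supplemented RPMI 1640.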
HCMV antiviral: qHTS Assay for inhibitors of the human cytomegalovirus (HCMV). hit rate 4.5% among 410,000. HFF cells, HCMV-luciferase reporter, 72 h; stronger effect = lower value. activity change, negative = inhibition, % at 57.5 µM; in the data active = activity change below about -60%; inconclusive = no clear call, values can overlap the other calls; inactive = above about -39%
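Steps: HFFs plated, 16 h 37C; compounds added; HCMV-luciferase added to MOI 1 PFU/cell; 72 h 37C; OneGlo reagent, 5 min room temperature; luminescence read, normalized to controls.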
Shiga inhibitor: A qHTS for Small Molecule Inhibitors of Shiga Toxin; AID 2315, 2010; inhibition, % at 38.7 µM; Vero cells, Shiga toxin protein synthesis inhibition reporter; hit rate 9.2% among 290,000; in the data active = inhibition mostly above about 28%, no sharp cut-off; inactive = mostly below about 43%
Cycloheximide cs: Cycloheximide Counterscreen for Small Molecule Inhibitors of Shiga Toxin | AID 2314, 2010 | max response, % | cell reporter, cycloheximide protein synthesis inhibition counterscreen | hit rate 12% among 300,000; in the data active = max response mostly above about 13%, no sharp cut-off; inactive = mostly below about 14%; also: read at 38.3 µM for the half of the compounds with a filed dose
HCV inh: qHTS Assay for Inhibitors of Hepatitis C Virus (HCV) | Huh7.5.1 HCVcc-Cre infection, luciferase reporter, 44 h | Potency, µM (top dose mostly 41.8 µM), most hits filed as inhibitors | hit rate 3.4% among 340,000 | AID 651820, 2012
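Whole-lifecycle infectious HCVcc-Cre system; cells 1,000/well, compound then virus (~0.5 moi) added 4 h after plating, 44 h culture. Luciferase read 15 sec following 15 min substrate incubation, room temp.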
Each line names hits and unclear results; the compound was inactive in the other large screens; ! = not active in a repeat. Unless noted, calls follow the shape of the dose curve; as a rule, active = well fitted inhibition curve with a large enough effect; inconclusive = small, poorly fitted or top-dose-only effect, or another doubt; inactive = no such curve, though single readings can be large or run the other way.

COc1ccc(N2CCN(C(=O)c3ccccc3Br)CC2)c([N+](=O)[O-])c1	Pf growth 96h 12µM
O=C(COc1ccc(C(=O)c2ccc(F)cc2)cc1)Nc1cccc(S(=O)(=O)N2CCOCC2)c1	HCV inh 6.3µM (no result: Pf growth 96h, Pf growth 48h, Shiga inhibitor, Cycloheximide cs)
CCN(CC)CCN1C(=O)C2C3c4ccccc4C(c4ccccc43)C2C1=O (centres undefined)	Pf growth 96h 5.2µM, Pf growth 48h inconclusive
O=C(COC(=O)CCC(=O)c1ccc(F)cc1)Nc1cccc(S(=O)(=O)N2CCOCC2)c1	none
CCOc1ccc(/C=N/NC(=O)c2ccc(Cn3cc([N+](=O)[O-])cn3)o2)cc1	Pf growth 96h inconclusive, Shiga inhibitor 51, Cycloheximide cs 23
CCN(CC)S(=O)(=O)c1ccc(OC)c(NC(=O)CSc2ccccc2)c1	Pf growth 96h inconclusive
Cc1ccc(/C=N/Nc2cn[nH]c(=O)n2)o1	HCMV antiviral inconclusive, Shiga inhibitor 88, Cycloheximide cs 24
CCOc1ccc(NC(=O)CSc2nc3ccccc3nc2N2CCOCC2)cc1	Pf growth 96h 12µM, Pf growth 48h inconclusive
O=C(Nc1ccc(OC(=O)c2cccnc2)cc1)c1cccnc1	Pf growth 48h inconclusive
Cc1ccc(SCc2c(C#N)c3ccccc3n2C)cc1	Pf growth 96h inconclusive
CCCN(CCC)CCCNC(=O)c1cn(-c2ccc(OC)cc2)c(=O)c2ccccc12	none
COc1ccc(-c2cc(C3CCN(CC(O)C(F)(F)F)CC3)[nH]n2)cc1 (centres undefined)	none (no result: Pf growth 48h)
CCOCc1nnc(NC(=O)c2ccc(OC)cc2)s1	Shiga inhibitor 48.1, Cycloheximide cs 22.5
COc1ccc([N+](=O)[O-])cc1NC(=O)c1cccs1	HCMV antiviral inconclusive, HCV inh 11µM
O=C(COC(=O)c1ccc([N+](=O)[O-])o1)NC1CCCC1	none (no result: Pf growth 96h, Pf growth 48h, Shiga inhibitor, Cycloheximide cs)
Cc1cc(NC(=O)COC(=O)c2cc([N+](=O)[O-])ccc2N2CCOCC2)ccc1Br	Pf growth 96h inconclusive, Pf growth 48h inconclusive, HCV inh 7.08µM (no result: Shiga inhibitor, Cycloheximide cs)
Brc1ccccc1-n1nnc(-c2ccnc3ccccc23)n1	Pf growth 96h inconclusive, Cycloheximide cs 19, HCV inh inconclusive
CSC1=NSC2=NC(=O)/C(=C\c3cccs3)C(=N)N12	Shiga inhibitor 42, Cycloheximide cs 42
CS(=O)(=O)c1cccc(NC(=O)C2CCCN2S(=O)(=O)c2ccc(F)cc2)c1 (centres undefined)	none
CCCCn1c(CN2CCN(C(=O)c3ccco3)CC2)nc2c1c(=O)n(C)c(=O)n2C	Pf growth 96h 13µM, Pf growth 48h inconclusive
CC(=N\O)/C(CN(C)C)=N/O	Pf growth 96h 10µM
CCOc1ccc2nc(N=NC3=C(O)CC(C)(C)CC3=O)sc2c1	HCMV antiviral inconclusive
N#Cc1c(NC(=O)/C=C/C(=O)O)sc2c1CCN(Cc1ccccc1)C2	Pf growth 96h 10µM
Cc1ccc(/C=N/NC(=O)C(=O)N/N=C/c2ccc(C)o2)o1	Pf growth 96h inconclusive
Cc1ccc(N2CCN(/N=C/C=C/c3ccccc3)CC2)cc1	none
Cc1noc(C)c1COc1ccc(C(=O)OCC(=O)Nc2cccc(S(=O)(=O)N3CCOCC3)c2)cc1	Pf growth 96h 5.2µM, HCV inh inconclusive
COc1ccc(CC(=O)O/N=C(\N)c2ccccn2)cc1	Shiga inhibitor 75, Cycloheximide cs 64
COc1ccccc1N1CCN(S(=O)(=O)CCNC(=O)Cc2ccc(F)cc2)CC1	Pf growth 96h inconclusive, Pf growth 48h inconclusive (no result: Shiga inhibitor, Cycloheximide cs)
CC(C)(C)NC(=S)N1CCn2cccc2C1c1cccnc1 (centres undefined)	Pf growth 96h 9.3µM, HCMV antiviral inconclusive
C/C(=N\NC(=O)c1ccc(Cn2cc([N+](=O)[O-])cn2)o1)c1cccc(NC(=O)c2cccnc2)c1	Pf growth 96h 4.1µM
CCOC(=O)c1[nH]c(C)c(CCC(=O)Nc2cc(C)ccc2OC)c1C	none (no result: Pf growth 96h, Pf growth 48h, Shiga inhibitor, Cycloheximide cs, HCV inh)
C=CCC[C@@H](Cc1ccc(F)cc1)C(=O)OC[C@H]1CCCN1C(=O)[C@@H](CC=C)CC(=O)N[C@H](CO)Cc1ccccc1	none (no result: Pf growth 96h, Pf growth 48h, Shiga inhibitor, Cycloheximide cs)
Cc1csc(NC(=O)c2ccc3c(c2)OCO3)n1	Shiga inhibitor 71.2, Cycloheximide cs 30.8
Cc1cccc(N2C(=O)C(Oc3ccc(Cl)cc3Cl)C2C(=O)O)c1C (centres undefined)	Pf growth 96h 10µM
COc1ccc(-n2c(/C=C/c3ccc(O)c(OC)c3)nc3ccccc3c2=O)cc1	Pf growth 48h inconclusive, HCMV antiviral -99, HCV inh 11µM
CCCOC(=O)c1ccc(NC(=O)C2CC(=O)N(c3ccc(C)cc3)C2)cc1 (centres undefined)	none (no result: Pf growth 96h, Pf growth 48h, Shiga inhibitor, Cycloheximide cs, HCV inh)
CSc1ccc(CCNC(=O)CCc2c(C)nc3c(-c4ccccc4)c(C)nn3c2C)cc1	none (no result: Pf growth 96h, Pf growth 48h, Shiga inhibitor, Cycloheximide cs, HCV inh)
C[C@]12CCC3C(CC[C@H]4C[C@@H](O)CC[C@]34C)C1CC[C@@]2(O)C(F)(F)F (some centres undefined)	HCMV antiviral -60.8 (no result: Pf growth 96h, Pf growth 48h, Shiga inhibitor, Cycloheximide cs)
CCN(CC)CCCNC(=O)C1c2cc(OC)c(OC)cc2C(=O)N(C)C1c1cccs1 (centres undefined)	Pf growth 96h inconclusive (no result: Pf growth 48h)
COc1cccc(C(=O)C2CCCN(Cc3ccc4nsnc4c3)C2)c1 (centres undefined)	none
Cc1ccc(S(=O)(=O)NC(=O)C2(C)CCN2C(=O)Cc2cc(F)ccc2F)nc1 (centres undefined)	none (no result: Pf growth 96h, Pf growth 48h, Shiga inhibitor, Cycloheximide cs, HCV inh)
Cc1ccc(CNC(=O)COc2cc(O)c3c(c2)OC(C)(C)CC3=O)cc1	Pf growth 96h inconclusive, HCV inh inconclusive
CN(C)C1C(=O)C(C(N)=O)C(=O)C2(O)C(=O)C3C(=O)c4c(O)ccc(Cl)c4C(O)C3CC12 (centres undefined)	none (no result: Pf growth 96h, Pf growth 48h, HCMV antiviral, HCV inh)
CC(C)c1nc2ccc(NC(=O)C34CC5CC(CC(C5)C3)C4)cc2[nH]1	Pf growth 96h inconclusive, Cycloheximide cs 20 (no result: Pf growth 48h)
